# Assay results from the supplement of paper PMC3414501.
# Structures can show the parent of a compound that is named as a salt. Values without a mark were called inactive.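 How the source made its calls: active = HIS4 sensitivity z-score above 5 vs DMSO controls; inactive = score 5 or below.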
# Test system: S. cerevisiae NKY1551 his4x/his4B, sporulating
# Test: HIS4 meiotic recombination assay sensitivity score (z-score vs DMSO controls); higher = stronger inhibition of sporulation/recombination, active = hit call of the paper
row,SMILES,HIS4 meiotic recombination assay sensitivity score
1,"O=c1c(O[C@@H]2O[C@H](CO)[C@@H](O)[C@H](O)[C@H]2O)c(-c2ccc(O)c(O)c2)oc2cc(O)cc(O)c12 [Isoquercetrin] (stock concentration (mM, diluted 1:100): 10)",-0.48
2,"Clc1ccc(CO/N=C(\Cn2ccnc2)c2ccc(Cl)cc2Cl)c(Cl)c1 [Oxiconazole nitrate] (stock concentration (mM, diluted 1:100): 10)",-3.02
3,"COc1ccc(C(=O)NCc2ccc(OCCN(C)C)cc2)cc1OC [Itopride hydrochloride] (stock concentration (mM, diluted 1:100): 8.2)",-1.08
4,"COc1ccc(CC(C)NCC(O)c2ccc(O)c(NC=O)c2)cc1 (stereo not drawn) [Formoterol fumarate dihydrate] (stock concentration (mM, diluted 1:100): 7)",-1.68
5,"CC(=O)N1CCN(c2ccc(OCC3COC(Cn4ccnc4)(c4ccc(Cl)cc4Cl)O3)cc2)CC1 (stereo not drawn) [Ketoconazole] (stock concentration (mM, diluted 1:100): 10)",-1.74
6,"Cc1cccc(C)c1NC(=O)C(C)N (stereo not drawn) [Tocainide] (stock concentration (mM, diluted 1:100): 10)",0.7
7,"CC(=O)SCC(Cc1ccccc1)C(=O)NCC(=O)OCc1ccccc1 (stereo not drawn) [Acetorphan] (stock concentration (mM, diluted 1:100): 10)",1.65
8,"CSc1nc2cc(Cl)c(Oc3cccc(Cl)c3Cl)cc2[nH]1 [Triclabendazole] (stock concentration (mM, diluted 1:100): 10)",-1.98
9,"CCN(CC)C(=S)SSC(=S)N(CC)CC [Tetraethylthiuram disulfide] (stock concentration (mM, diluted 1:100): 10)",-2.95
10,"CCOC(=O)C1=C(C)NC(C)=C(C(=O)OC)C1c1cccc([N+](=O)[O-])c1 (stereo not drawn) [Nitrendipine] (stock concentration (mM, diluted 1:100): 10)",1.41
11,"COc1ccccc1OCC(O)CN1CCN(CC(=O)Nc2c(C)cccc2C)CC1 (stereo not drawn) [Ranolazine dihydrochloride] (stock concentration (mM, diluted 1:100): 8.6)",-1.05
12,"CCOC(=O)OC(C)OC1=C(C(=O)Nc2ccccn2)N(C)S(=O)(=O)c2ccccc21 (stereo not drawn) [Ampiroxicam] (stock concentration (mM, diluted 1:100): 10)",1.18
13,"CN(C)CC[C@@H](c1ccc(Br)cc1)c1ccccn1 [Dexbrompheniramine maleate] (stock concentration (mM, diluted 1:100): 7.3)",7.19 (active)
14,"CNNCc1ccc(C(=O)NC(C)C)cc1 [Procarbazine hydrochloride] (stock concentration (mM, diluted 1:100): 8.6)",-1.19
15,"COc1cc(-c2ccc(=O)[nH]n2)ccc1OC(F)F [Zardaverine] (stock concentration (mM, diluted 1:100): 11.7)",-0.18
16,"O=C1c2c(O)cc(O)cc2OC(c2ccc(O)c(O)c2)C1O (stereo not drawn) [Taxifolin] (stock concentration (mM, diluted 1:100): 10)",-0.97
17,"Nc1ccn([C@H]2CC[C@@H](CO)O2)c(=O)n1 [Zalcitabine] (stock concentration (mM, diluted 1:100): 10)",-0.41
18,"OCCN1CCN(CCCN2c3ccccc3Sc3ccc(C(F)(F)F)cc32)CC1 [Fluphenazine hydrochloride] (stock concentration (mM, diluted 1:100): 10)",7.55 (active)
19,"CCOc1cc(N)c(Cl)cc1C(=O)NCC1CN(Cc2ccc(F)cc2)CCO1 (stereo not drawn) [Mosapride citrate] (stock concentration (mM, diluted 1:100): 6.9)",-0.43
20,"CC1CCN(CCCC(=O)c2ccc(F)cc2)CC1 [Metylperon] (stock concentration (mM, diluted 1:100): 10)",0.9
21,"CO[C@H]1O[C@@H]2O[C@@]3(C)CC[C@H]4[C@H](C)CC[C@@H]([C@H]1C)[C@@]24OO3 [Artemether] (stock concentration (mM, diluted 1:100): 10)",-0.64
22,"CN1CCN(CCCN2c3ccccc3Sc3ccc(C(F)(F)F)cc32)CC1 [Trifluoperazine dihydrochloride] (stock concentration (mM, diluted 1:100): 10)",-2.62
23,"O=[N+]([O-])c1cccc2cn[nH]c12 [7-Nitroindazole] (stock concentration (mM, diluted 1:100): 10)",-1.75
24,"C=CCc1ccc(O)c(-c2ccc(O)c(CC=C)c2)c1 [Honokiol] (stock concentration (mM, diluted 1:100): 10.1)",-1.68
25,"O=c1ncc(F)c[nH]1 [5-Fluoro-2-Pyrimidone] (stock concentration (mM, diluted 1:100): 10)",-0.02
26,"CC(C)(C)NC(=O)[C@@H]1CN(Cc2cccnc2)CCN1C[C@@H](O)C[C@@H](Cc1ccccc1)C(=O)N[C@H]1c2ccccc2C[C@H]1O [Indinavir sulphate] (stock concentration (mM, diluted 1:100): 8.6)",-1.36
27,"OC[C@H]1O[C@@H](Oc2cc(O)cc(/C=C/c3ccc(O)cc3)c2)[C@H](O)[C@@H](O)[C@@H]1O [Piceid] (stock concentration (mM, diluted 1:100): 10)",-1.14
28,"Cc1c(O)cccc1C(=O)N[C@@H](CSc1ccccc1)[C@H](O)CN1C[C@H]2CCCC[C@H]2C[C@H]1C(=O)NC(C)(C)C [Nelfinavir mesylate] (stock concentration (mM, diluted 1:100): 8.6)",0.21
